# According to publication PMC7862700, “An all-to-all approach to the identification of sequence-specific readers for epigenetic DNA modifications on cytosine”:
# Experiments:
# Test in all cases: DAPPL (digital affinity profiling via proximity ligation, sequencing); 10 mM Tris-HCl pH 7.5, 50 mM NaCl, 1 mM DTT, 4% glycerol, room temperature, 30 min; GST-TFs on glutathione beads, 16-mer random dsDNA library, 0.1% formaldehyde crosslink after washing; high values mean tight binding
# FLI1 = target: T1, FLI1 (Homo sapiens, UniProt Q01543 1-452); settings: protein: recombinant; tags: N-terminal GST; dsDNA, one strand shown
# T1 sequence: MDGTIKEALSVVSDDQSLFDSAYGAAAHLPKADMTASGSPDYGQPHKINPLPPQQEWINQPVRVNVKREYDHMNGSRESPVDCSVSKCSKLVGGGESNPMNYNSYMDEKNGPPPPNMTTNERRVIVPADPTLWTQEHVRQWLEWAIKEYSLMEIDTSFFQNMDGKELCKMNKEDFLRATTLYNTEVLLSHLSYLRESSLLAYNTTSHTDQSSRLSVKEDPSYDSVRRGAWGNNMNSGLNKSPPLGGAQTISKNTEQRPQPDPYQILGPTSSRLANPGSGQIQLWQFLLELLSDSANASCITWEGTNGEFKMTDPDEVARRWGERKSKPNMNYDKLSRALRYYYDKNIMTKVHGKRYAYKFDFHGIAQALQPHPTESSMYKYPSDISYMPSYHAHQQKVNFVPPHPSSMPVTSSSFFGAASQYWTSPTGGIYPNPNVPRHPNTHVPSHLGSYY
# Method in brief: (§1)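 GST fusions of human transcription factors were expressed in yeast and captured with glutathione beads. Once given DNA barcodes and pooled alongside a tag-only sample, they were incubated for 30 min at room temperature with 200 nmole of a random double-stranded 16-mer DNA library in Tris/NaCl/DTT/glycerol buffer, then washed, crosslinked (0.1% formaldehyde), proximity-ligated, PCR-amplified and sequenced on an Illumina NextSeq500. The binding signal of each hexamer is its read frequency for a factor divided by its frequency for the tag-only sample.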
# ELK1 = target: T2, ELK1 (Homo sapiens, UniProt P19419 1-428); settings: protein: recombinant; tags: N-terminal GST; dsDNA, one strand shown
# T2 sequence: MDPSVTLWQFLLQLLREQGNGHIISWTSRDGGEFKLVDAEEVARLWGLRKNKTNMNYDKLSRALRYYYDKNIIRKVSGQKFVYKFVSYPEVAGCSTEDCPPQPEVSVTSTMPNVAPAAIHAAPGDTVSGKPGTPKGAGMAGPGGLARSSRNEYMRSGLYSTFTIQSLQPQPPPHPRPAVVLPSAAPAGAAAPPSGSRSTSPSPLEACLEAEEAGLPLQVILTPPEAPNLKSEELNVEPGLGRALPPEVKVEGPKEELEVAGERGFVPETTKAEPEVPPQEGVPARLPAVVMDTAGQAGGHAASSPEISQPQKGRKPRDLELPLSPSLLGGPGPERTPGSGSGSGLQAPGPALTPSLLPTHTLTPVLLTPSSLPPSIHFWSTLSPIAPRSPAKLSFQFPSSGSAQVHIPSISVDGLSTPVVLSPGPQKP
# Method in brief: as §1
# GABPA = target: T3, GABPA (Homo sapiens, UniProt Q06546 1-454); settings: protein: recombinant; tags: N-terminal GST; dsDNA, one strand shown
# T3 sequence: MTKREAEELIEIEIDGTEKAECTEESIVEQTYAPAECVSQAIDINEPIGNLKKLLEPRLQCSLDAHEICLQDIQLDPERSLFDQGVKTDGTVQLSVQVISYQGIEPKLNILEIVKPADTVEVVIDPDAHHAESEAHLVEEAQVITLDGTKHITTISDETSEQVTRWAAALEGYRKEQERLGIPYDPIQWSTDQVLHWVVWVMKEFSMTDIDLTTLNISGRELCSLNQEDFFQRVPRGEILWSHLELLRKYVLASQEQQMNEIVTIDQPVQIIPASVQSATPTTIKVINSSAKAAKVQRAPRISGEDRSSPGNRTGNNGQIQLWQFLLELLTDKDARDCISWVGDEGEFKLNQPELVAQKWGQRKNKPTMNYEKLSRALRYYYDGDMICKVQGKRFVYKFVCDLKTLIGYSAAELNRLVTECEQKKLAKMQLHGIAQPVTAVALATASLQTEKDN
# Method in brief: as §1
# ERG = target: T4, ERG (Homo sapiens, UniProt P11308 1-479); settings: protein: recombinant; tags: N-terminal GST; dsDNA, one strand shown
# T4 sequence: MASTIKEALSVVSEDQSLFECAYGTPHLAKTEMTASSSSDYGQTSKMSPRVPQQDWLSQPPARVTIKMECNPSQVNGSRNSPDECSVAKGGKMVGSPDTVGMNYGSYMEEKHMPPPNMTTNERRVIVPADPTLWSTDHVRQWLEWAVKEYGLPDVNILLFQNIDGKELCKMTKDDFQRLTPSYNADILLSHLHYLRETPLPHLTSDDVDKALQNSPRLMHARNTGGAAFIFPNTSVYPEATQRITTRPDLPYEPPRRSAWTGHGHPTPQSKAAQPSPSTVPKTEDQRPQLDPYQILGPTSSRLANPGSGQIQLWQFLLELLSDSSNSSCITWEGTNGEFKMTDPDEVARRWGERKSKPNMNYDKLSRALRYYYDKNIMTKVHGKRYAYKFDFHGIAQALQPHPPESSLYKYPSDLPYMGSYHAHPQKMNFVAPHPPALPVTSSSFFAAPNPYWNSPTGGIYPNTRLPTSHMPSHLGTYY
# Method in brief: as §1
# ELF1 = ELF1 (Homo sapiens, UniProt P32519 1-619); settings: protein: recombinant; tags: N-terminal GST; dsDNA, one strand shown
# Chain of ELF1 (P32519 whole entry): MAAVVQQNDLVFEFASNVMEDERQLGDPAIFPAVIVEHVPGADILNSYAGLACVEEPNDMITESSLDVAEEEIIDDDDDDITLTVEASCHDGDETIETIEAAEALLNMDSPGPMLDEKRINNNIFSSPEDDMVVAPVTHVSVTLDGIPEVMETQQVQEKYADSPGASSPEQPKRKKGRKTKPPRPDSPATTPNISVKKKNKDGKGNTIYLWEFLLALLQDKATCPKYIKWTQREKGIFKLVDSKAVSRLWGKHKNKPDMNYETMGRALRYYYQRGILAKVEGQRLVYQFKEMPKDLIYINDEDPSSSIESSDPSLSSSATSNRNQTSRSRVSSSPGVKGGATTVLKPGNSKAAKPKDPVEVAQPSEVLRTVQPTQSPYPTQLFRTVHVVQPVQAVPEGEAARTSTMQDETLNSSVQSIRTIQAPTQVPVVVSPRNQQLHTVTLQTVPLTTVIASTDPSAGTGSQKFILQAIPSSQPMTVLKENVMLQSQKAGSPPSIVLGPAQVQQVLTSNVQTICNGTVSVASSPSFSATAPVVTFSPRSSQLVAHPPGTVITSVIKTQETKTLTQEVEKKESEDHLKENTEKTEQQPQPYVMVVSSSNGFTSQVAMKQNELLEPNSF
# Method in brief: as §1
# EHF = target: T5, EHF (Homo sapiens, UniProt Q9NZC4 1-300); settings: protein: recombinant; tags: N-terminal GST; dsDNA, one strand shown
# T5 sequence: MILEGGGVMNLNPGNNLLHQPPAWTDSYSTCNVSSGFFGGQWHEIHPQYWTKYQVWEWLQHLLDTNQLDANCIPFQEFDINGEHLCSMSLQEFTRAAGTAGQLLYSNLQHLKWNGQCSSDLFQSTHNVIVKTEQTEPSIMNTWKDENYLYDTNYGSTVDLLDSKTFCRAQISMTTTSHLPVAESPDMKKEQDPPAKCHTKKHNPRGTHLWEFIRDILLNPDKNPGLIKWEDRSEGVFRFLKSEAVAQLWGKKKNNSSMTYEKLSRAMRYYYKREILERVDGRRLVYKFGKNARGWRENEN
# Method in brief: as §1
# SPI1 = SPI1 (Homo sapiens, UniProt P17947 1-270); settings: protein: recombinant; tags: N-terminal GST; dsDNA, one strand shown
# Method in brief: as §1
# SPIB = SPIB (Homo sapiens, UniProt Q01892 1-262); settings: protein: recombinant; tags: N-terminal GST; dsDNA, one strand shown
# Chain of SPIB (Q01892 whole entry): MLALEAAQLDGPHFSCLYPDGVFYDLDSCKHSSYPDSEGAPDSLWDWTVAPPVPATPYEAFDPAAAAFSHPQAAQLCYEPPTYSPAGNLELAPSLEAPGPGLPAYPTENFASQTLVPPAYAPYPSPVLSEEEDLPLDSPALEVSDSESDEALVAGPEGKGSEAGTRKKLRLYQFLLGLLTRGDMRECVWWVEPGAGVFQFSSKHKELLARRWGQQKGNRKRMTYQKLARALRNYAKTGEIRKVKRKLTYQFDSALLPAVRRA
# Method in brief: as §1
# ELK3 = target: T6, ELK3 (Homo sapiens, UniProt P41970 1-407); settings: protein: recombinant; tags: N-terminal GST; dsDNA, one strand shown
# T6 sequence: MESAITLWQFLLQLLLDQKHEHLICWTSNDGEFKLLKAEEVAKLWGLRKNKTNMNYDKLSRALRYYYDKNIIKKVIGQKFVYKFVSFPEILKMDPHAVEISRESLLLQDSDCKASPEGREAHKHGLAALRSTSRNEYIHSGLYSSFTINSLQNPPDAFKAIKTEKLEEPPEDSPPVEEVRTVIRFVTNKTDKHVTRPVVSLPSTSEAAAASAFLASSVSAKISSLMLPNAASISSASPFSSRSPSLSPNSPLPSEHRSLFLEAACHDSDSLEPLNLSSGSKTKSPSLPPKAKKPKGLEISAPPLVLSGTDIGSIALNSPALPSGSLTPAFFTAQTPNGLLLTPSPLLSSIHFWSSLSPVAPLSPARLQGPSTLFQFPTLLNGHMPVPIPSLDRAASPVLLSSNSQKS
# Method in brief: as §1
# FEV = target: T7, FEV (Homo sapiens, UniProt Q99581 1-238); settings: protein: recombinant; tags: N-terminal GST; dsDNA, one strand shown
# T7 sequence: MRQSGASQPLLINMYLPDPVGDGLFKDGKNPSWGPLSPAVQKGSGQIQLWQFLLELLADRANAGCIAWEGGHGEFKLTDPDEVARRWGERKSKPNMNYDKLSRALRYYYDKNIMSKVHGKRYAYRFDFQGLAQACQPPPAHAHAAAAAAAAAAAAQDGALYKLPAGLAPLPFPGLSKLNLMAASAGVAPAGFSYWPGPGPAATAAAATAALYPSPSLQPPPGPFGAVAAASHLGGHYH
# Method in brief: as §1
# ETV5 = ETV5 (Homo sapiens, UniProt P41161 1-510); settings: protein: recombinant; tags: N-terminal GST; dsDNA, one strand shown
# Chain of ETV5 (P41161 whole entry): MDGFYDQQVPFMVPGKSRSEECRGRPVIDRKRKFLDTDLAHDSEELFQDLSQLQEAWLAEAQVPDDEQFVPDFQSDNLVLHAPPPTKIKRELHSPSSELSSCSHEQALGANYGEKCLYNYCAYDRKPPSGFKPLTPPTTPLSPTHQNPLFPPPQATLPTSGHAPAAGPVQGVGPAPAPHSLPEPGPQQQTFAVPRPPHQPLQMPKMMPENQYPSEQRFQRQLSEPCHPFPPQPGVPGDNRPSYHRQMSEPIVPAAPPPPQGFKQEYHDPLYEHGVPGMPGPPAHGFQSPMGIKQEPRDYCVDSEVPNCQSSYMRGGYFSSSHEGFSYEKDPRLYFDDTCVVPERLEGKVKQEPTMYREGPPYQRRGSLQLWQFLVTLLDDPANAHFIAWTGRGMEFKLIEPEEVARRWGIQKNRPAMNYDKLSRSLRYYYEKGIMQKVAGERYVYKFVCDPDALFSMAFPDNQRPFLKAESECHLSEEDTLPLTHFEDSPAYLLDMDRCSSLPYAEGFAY
# Method in brief: as §1
# HSF1 = HSF1 (Homo sapiens, UniProt Q00613 1-529); settings: protein: recombinant; tags: N-terminal GST; chain copies: 3; dsDNA, one strand shown
# Chain of HSF1 (Q00613 whole entry): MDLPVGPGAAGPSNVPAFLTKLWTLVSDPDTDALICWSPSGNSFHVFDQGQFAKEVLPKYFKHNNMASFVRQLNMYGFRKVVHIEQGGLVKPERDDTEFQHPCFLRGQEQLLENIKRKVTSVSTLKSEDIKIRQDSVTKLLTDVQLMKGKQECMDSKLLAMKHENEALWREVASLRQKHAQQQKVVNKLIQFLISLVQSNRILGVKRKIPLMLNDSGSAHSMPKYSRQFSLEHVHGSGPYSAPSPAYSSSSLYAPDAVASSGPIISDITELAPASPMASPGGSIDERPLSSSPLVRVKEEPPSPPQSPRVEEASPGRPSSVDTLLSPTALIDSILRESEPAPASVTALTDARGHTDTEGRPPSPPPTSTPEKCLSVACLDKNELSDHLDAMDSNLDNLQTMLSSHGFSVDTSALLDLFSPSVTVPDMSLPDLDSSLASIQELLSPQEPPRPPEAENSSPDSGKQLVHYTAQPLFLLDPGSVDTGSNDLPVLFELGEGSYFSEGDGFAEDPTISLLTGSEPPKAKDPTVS
# Method in brief: as §1
# SPIC = target: T8, SPIC (Homo sapiens, UniProt Q8N5J4 1-248); settings: protein: recombinant; tags: N-terminal GST; dsDNA, one strand shown
# T8 sequence: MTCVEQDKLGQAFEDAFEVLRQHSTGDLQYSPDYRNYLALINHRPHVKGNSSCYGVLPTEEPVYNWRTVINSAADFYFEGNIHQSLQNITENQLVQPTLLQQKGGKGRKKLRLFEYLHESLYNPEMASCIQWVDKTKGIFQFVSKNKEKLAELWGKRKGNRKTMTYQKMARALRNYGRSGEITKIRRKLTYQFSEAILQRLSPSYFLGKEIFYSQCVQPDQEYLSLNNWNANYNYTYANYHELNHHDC
# Method in brief: as §1
# ELF4 = ELF4 (Homo sapiens, UniProt Q99607 1-663); settings: protein: recombinant; tags: N-terminal GST; dsDNA, one strand shown
# Chain of ELF4 (Q99607 whole entry): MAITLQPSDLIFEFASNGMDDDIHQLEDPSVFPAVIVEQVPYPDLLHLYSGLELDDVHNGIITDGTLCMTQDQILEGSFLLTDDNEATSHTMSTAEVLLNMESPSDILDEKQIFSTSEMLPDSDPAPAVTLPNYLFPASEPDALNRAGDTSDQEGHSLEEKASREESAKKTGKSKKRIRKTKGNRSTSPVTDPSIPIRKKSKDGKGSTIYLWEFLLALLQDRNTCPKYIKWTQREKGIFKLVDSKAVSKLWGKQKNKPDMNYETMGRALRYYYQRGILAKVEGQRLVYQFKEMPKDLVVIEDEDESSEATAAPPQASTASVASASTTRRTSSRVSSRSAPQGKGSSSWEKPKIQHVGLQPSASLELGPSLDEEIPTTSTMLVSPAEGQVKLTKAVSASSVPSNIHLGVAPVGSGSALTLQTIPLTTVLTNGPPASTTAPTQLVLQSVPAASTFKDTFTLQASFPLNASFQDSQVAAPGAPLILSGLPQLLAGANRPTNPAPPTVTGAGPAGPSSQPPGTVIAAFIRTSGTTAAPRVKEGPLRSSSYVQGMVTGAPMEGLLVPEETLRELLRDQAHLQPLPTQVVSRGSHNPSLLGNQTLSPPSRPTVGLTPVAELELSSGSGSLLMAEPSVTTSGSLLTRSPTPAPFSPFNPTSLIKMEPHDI
# Method in brief: as §1
# ELK4 = target: T9, ELK4 (Homo sapiens, UniProt P28324-2 1-405); settings: protein: recombinant; tags: N-terminal GST; dsDNA, one strand shown
# T9 sequence: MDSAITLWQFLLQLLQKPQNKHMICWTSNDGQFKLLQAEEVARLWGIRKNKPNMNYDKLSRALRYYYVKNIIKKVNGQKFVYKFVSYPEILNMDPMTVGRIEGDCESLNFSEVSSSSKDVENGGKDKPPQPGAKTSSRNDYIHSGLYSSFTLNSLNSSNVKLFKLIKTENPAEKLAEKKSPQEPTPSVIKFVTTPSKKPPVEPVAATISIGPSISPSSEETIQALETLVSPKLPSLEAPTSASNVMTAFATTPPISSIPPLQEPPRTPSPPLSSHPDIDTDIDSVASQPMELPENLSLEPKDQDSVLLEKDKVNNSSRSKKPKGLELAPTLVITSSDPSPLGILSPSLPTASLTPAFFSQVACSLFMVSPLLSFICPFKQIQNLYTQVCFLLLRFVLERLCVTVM
# Method in brief: as §1
# ETV2 = target: T10, ETV2 (Homo sapiens, UniProt O00321 1-342); settings: protein: recombinant; tags: N-terminal GST; dsDNA, one strand shown
# T10 sequence: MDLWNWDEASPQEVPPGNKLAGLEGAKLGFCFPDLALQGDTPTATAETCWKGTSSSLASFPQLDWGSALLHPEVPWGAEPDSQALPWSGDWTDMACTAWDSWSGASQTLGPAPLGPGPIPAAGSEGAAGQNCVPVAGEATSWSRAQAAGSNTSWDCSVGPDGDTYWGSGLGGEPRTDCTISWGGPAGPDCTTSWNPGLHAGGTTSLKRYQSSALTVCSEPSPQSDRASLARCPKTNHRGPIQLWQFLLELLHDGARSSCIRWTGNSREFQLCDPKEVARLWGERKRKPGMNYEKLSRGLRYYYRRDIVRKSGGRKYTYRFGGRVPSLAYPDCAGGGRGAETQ
# Method in brief: as §1
# ELF3 = target: T11, ELF3 (Homo sapiens, UniProt P78545 1-371); settings: protein: recombinant; tags: N-terminal GST; dsDNA, one strand shown
# T11 sequence: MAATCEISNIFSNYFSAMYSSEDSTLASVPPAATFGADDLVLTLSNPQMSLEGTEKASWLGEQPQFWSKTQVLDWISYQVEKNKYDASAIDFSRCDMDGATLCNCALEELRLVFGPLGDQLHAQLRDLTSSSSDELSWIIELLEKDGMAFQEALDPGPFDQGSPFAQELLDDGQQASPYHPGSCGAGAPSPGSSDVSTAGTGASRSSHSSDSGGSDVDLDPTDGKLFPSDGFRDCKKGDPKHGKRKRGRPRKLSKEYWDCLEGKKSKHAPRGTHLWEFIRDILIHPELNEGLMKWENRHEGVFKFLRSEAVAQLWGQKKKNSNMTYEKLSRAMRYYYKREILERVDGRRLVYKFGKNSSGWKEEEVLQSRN
# Method in brief: as §1
# CRX = CRX (Homo sapiens, UniProt O43186 1-299); settings: protein: recombinant; tags: N-terminal GST; dsDNA, one strand shown
# Chain of CRX (O43186 whole entry): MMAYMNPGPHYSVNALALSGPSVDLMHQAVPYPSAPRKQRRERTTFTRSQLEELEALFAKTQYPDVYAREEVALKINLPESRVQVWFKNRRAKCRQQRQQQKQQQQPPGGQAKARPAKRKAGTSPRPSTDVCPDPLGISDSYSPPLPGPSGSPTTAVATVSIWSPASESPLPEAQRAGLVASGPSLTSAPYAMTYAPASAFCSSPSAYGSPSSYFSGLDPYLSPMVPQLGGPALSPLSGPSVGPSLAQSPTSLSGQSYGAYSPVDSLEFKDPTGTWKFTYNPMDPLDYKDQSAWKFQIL
# Method in brief: as §1
# ETV1 = ETV1 (Homo sapiens, UniProt P50549 1-477); settings: protein: recombinant; tags: N-terminal GST; dsDNA, one strand shown
# Chain of ETV1 (P50549 whole entry): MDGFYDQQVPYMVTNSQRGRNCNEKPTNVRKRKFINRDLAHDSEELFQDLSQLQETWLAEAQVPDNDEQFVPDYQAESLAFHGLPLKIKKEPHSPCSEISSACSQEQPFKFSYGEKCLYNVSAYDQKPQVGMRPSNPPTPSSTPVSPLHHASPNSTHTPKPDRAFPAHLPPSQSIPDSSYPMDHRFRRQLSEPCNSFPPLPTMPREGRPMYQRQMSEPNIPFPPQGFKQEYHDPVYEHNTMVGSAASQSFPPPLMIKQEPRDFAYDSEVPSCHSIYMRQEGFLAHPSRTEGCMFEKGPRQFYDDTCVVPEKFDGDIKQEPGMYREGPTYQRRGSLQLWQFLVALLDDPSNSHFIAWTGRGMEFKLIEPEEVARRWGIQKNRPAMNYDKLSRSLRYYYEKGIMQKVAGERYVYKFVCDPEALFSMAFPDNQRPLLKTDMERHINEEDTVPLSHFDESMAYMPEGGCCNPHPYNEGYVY
# Method in brief: as §1
sequence,measurement,setting,value
GAACTT,binding signal,FLI1,"1.68 fold enrichment (6-mer frequency, TF over GST control)"
same,binding signal,ELK1,"1.65 fold enrichment (6-mer frequency, TF over GST control)"
same,binding signal,GABPA,"1.62 fold enrichment (6-mer frequency, TF over GST control)"
same,binding signal,ERG,"1.58 fold enrichment (6-mer frequency, TF over GST control)"
same,binding signal,ELF1,"1.7 fold enrichment (6-mer frequency, TF over GST control)"
same,binding signal,EHF,"1.59 fold enrichment (6-mer frequency, TF over GST control)"
same,binding signal,SPI1,"1.74 fold enrichment (6-mer frequency, TF over GST control)"
same,binding signal,SPIB,"1.69 fold enrichment (6-mer frequency, TF over GST control)"
same,binding signal,ELK3,"1.7 fold enrichment (6-mer frequency, TF over GST control)"
same,binding signal,FEV,"1.72 fold enrichment (6-mer frequency, TF over GST control)"
same,binding signal,ETV5,"1.66 fold enrichment (6-mer frequency, TF over GST control)"
same,binding signal,HSF1,"2.03 fold enrichment (6-mer frequency, TF over GST control)"
same,binding signal,SPIC,"1.71 fold enrichment (6-mer frequency, TF over GST control)"
same,binding signal,ELF4,"1.52 fold enrichment (6-mer frequency, TF over GST control)"
same,binding signal,ELK4,"1.48 fold enrichment (6-mer frequency, TF over GST control)"
same,binding signal,ETV2,"1.44 fold enrichment (6-mer frequency, TF over GST control)"
same,binding signal,ELF3,"1.5 fold enrichment (6-mer frequency, TF over GST control)"
same,binding signal,CRX,"1.32 fold enrichment (6-mer frequency, TF over GST control)"
same,binding signal,ETV1,"1.68 fold enrichment (6-mer frequency, TF over GST control)"
